The target in assay [1] is Luciferin 4-monooxygenase (Photinus pyralis) (UniProt P08659). Kind of assay: qHTS assay to identify small molecule inhibitors of firefly luciferase (AID 1224835). For activity change, negative = inhibition: series mostly up to about 120 µM. Note: nearly all actives have a fitted effect of over 25% in size. Note: potency is the fitted concentration of half-maximal effect. Put shortly:
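Inhibition of purified Photinus luciferase is measured by luminescence. Substrate levels (D-luciferin, ATP) sit at their KM values. Each compound is tested in a concentration series.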

The nature of assay [2]: qHTS assay to identify small molecule agonists of the constitutive androstane receptor (CAR) signaling pathway - cell viability counter screen (AID 1224836). Note: series mostly up to about 92 µM; nearly all actives have a fitted effect of over 45% in size. Put shortly: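 HepG2 cells stably carrying hCAR and a CYP2B6-2.2kb reporter were plated 4 h, then given compounds at 15 concentrations plus PK11195 (final 0.75 uM). After 23 h at 37 C, viability was read by CellTiter-Fluor fluorescence.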
For orientation: In qHTS, concentration-response curves come from the screen itself.

Assay [3] in a line: qHTS assay to identify small molecule antagonists of the constitutive androstane receptor (CAR) signaling pathway - cell viability counter screen (AID 1224837). Note: series mostly up to about 92 µM; nearly all actives have a fitted effect of over 45% in size. The method in brief: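 HepG2 cells stably expressing hCAR and a CYP2B6-2.2kb reporter were plated and pre-incubated 4 hr at 37 C/5% CO2, then given compounds at 15 concentrations plus 50 nM CITCO (final). After 23 hr, viability was read by CellTiter-Fluor fluorescence.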

Assay [4] addresses Nuclear receptor subfamily 1 group I member 3 (Homo sapiens) (UniProt Q14994). Kind of assay: qHTS assay to identify small molecule antagonists of the constitutive androstane receptor (CAR) signaling pathway (AID 1224838). Note: nearly all actives have a fitted effect of over 40% in size. Put shortly: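 HepG2 cells stably co-transfected with hCAR and a CYP2B6-2.2kb luciferase reporter were seeded 4 h before compound addition at 15 concentrations. Cells were stimulated with 50 nM CITCO (final) for 24 h at 37 C; luciferase luminescence was then read.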

Assay [5] has the same target. In words: qHTS assay to identify small molecule agonists of the constitutive androstane receptor (CAR) signaling pathway (AID 1224839). Note: nearly all actives have a fitted effect of over 15% in size. Note: potency is the fitted concentration of half-maximal effect. The method in brief: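 HepG2 cells stably expressing hCAR and a CYP2B6-2.2kb luciferase reporter were treated with compounds at 15 concentrations plus 0.75 uM PK11195 (final) for 24 h at 37 C; luminescence was read after ONE-Glo addition.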

Assay [6] in a line: qHTS assay to identify small molecule antagonists of the estrogen related receptor signaling pathway with the pleiotropic PPARgamma coactivator (PGC) from Tox21 10K library - cell viability counter screen (AID 1224840; active = well fitted cell-killing curve with a large enough effect in the repeat runs, not every such curve was filed as active; note: nearly all actives have a fitted effect of over 40% in size). Put shortly: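 PGC/ERR cells were seeded at 2,000 cells/well and left 6 hours at 37 C/5% CO2 before pin-tool addition of compounds in DMSO. After 17.5 hours at 37 C, CellTiter-Fluor was added and fluorescence read 30 minutes later.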

Assay [7] concerns the target Thyrotropin receptor (Homo sapiens) (UniProt P16473). Kind of assay: qHTS assay to identify small molecule agonists of the thyroid stimulating hormone receptor (TSHR) signaling pathway (AID 1224843; calls by dose curve; note: nearly all actives have a fitted effect of over 45% in size). Put shortly: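 HEK293 cells stably bearing the thyrotropin receptor were plated at 800 cells/well and challenged with compound (30 min, RT). Accumulated cAMP was quantified via cAMP-d2 competing for cryptate-tagged antibody.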

Assay [8] in a line: qHTS assay to identify small molecule agonists of the hypoxia (HIF-1) signaling pathway - cell viability counter screen (AID 1224844; calls by dose curve; note: nearly all actives have a fitted effect of over 50% in size). The method in brief:
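HRE-bla ME-180 cells in medium with 0.5% dialyzed FBS were preincubated 5 hrs at 37C, exposed to compounds for 17 hrs, then viability was read as CellTiter-Glo luminescence after 30 min at room temperature, in the reporter wells.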

Assay [9] in a line: qHTS assay to identify small molecule antagonists of the estrogen related receptor signaling pathway with the pleiotropic PPARgamma coactivator (PGC) from Tox21 10K library (AID 1224841; call rule not given here; note: actives are mostly falling curves and most rising ones were filed inactive; nearly all actives have a fitted effect of over 50% in size; note: potency is the fitted concentration of half-maximal effect). The method in brief:
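PGC/ERR reporter cells were seeded at 2,000 cells/well and held 6 hours at 37 C/5% CO2 before pin-tool addition of compounds in DMSO. After 18 hours at 37 C, One-Glo was added and luminescence read after 30 minutes at room temperature.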

Assay [10] can be described thus: qHTS assay to identify small molecule agonists of the estrogen related receptor signaling pathway with the pleiotropic PPARgamma coactivator (PGC) from Tox21 10K library (AID 1224842). Note: nearly all actives have a fitted effect of over 15% in size. The method in brief: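 Luminescence from One-Glo (30 min, room temperature) measured after PGC/ERR cells had 18 h at 37 C with pinned compound (23 nL in DMSO). Cells had been seeded at 2,000 per well and pre-incubated 6 h.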

Results on 25 compounds are retold here after PubChem BioAssay (Tox21).

Values joined by “and” are separate entries in the source; they are usually repeats but may differ in a detail not shown here. Equal entries are not always repeated. Inconclusive results are not listed. A structure can be active in one record and inactive in another. Unmarked numbers belong to inactive results. Active and inactive are the calls of the source. Unless noted, calls come from the whole dose curve; as a rule, active = well fitted curve in the direction sought with a large enough effect in the repeat runs; inconclusive = weak or mixed curves; inactive = no such curve, though single readings can be large; an effect the other way counts as inactive or inconclusive.
% is set by controls: 0 for no effect and ±100 for the full control effect.

Chain of Nuclear receptor subfamily 1 group I member 3 (Homo sapiens) (Q14994 whole entry, looked up): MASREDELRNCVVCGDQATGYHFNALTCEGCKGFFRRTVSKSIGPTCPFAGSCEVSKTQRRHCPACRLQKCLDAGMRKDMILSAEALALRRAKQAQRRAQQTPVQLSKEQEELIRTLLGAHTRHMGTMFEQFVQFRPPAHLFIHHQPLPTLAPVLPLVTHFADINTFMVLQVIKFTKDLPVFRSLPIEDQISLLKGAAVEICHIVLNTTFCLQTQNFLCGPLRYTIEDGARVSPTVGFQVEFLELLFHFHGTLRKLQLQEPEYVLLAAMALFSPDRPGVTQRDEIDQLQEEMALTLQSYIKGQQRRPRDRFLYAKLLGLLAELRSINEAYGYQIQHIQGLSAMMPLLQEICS
Chain of Luciferin 4-monooxygenase (Photinus pyralis) (P08659 whole entry, looked up): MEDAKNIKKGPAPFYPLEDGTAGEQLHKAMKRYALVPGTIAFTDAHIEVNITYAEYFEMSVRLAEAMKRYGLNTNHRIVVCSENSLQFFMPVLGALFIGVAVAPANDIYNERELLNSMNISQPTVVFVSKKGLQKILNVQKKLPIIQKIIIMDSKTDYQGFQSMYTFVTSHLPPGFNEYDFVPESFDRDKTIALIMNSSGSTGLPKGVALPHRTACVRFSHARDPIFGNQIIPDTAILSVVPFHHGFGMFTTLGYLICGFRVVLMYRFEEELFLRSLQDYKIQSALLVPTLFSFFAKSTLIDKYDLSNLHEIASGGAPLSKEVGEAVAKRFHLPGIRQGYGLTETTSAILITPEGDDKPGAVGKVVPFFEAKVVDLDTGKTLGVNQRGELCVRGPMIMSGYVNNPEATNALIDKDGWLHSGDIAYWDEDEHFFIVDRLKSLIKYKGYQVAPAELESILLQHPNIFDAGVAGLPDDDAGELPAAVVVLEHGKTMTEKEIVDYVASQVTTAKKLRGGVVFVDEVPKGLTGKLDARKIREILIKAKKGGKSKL
Chain of Thyrotropin receptor (Homo sapiens) (P16473 whole entry, looked up): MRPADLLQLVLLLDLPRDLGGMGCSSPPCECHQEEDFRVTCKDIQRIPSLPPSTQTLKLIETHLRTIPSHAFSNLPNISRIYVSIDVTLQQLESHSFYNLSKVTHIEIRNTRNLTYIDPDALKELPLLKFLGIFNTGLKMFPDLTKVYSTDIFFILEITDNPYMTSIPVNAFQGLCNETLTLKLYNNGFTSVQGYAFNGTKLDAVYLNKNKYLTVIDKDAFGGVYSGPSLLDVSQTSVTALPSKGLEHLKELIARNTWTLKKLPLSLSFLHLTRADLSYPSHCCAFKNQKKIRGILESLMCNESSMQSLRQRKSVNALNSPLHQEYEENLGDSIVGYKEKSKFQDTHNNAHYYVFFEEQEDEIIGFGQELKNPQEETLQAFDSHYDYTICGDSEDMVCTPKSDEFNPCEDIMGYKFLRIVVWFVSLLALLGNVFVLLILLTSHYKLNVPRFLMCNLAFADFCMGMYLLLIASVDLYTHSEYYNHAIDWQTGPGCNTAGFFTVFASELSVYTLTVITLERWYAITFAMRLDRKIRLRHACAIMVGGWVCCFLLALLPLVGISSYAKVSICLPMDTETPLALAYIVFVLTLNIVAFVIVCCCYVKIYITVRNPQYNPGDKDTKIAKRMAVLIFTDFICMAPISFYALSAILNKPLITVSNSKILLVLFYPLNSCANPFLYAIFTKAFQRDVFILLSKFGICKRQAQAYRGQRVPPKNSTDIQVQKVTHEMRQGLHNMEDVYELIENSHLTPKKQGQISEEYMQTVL

As for `CN1Cc2c(N)cccc2C(c2ccccc2)C1` (configuration not stated), the Potency entry in assay [1], in assay [2], in assay [3], in assay [4], in assay [5] and in assay [6] was “inactive” each time. Also, the Potency result in [7] and in [8] was “inactive” in each case.

Consider `CCCCCCCCO`, for which the Potency result in assay [1], in [2], in assay [3], in assay [4], in assay [5] and in assay [6] was “inactive” throughout. For the same compound, the Potency entry in assay [7] and in assay [8] was “inactive” each time.

As for `CC(=O)OC/C=C(\C)CCC=C(C)C`, the Potency entry in [1], in [2], in assay [3], in assay [4], in [5] and in assay [6] was “inactive” in each case. The Potency entry in [7] and in [8] was “inactive” in each case.

Regarding `O=[N+]([O-])c1cc(C(F)(F)F)ccc1Cl`, the Potency result in assay [1], in assay [2], in assay [3], in assay [4], in assay [5] and in assay [6] was “inactive” throughout. Further, the Potency entry in [9], in assay [10], in assay [7] and in [8] was “inactive” in each case.

In the case of `COc1cc(NC(=O)CC(C)=O)c(OC)cc1Cl`, the Potency entry in assay [1], in assay [2], in assay [3], in assay [4], in assay [6] and in [10] was “inactive” each time. The Potency result in [7] and in assay [8] was “inactive” each time. In addition, the Potency in [5] is 61.4 µM (active) and 61.1 µM (active); in [9], 38.7 µM (active).

For `Cc1ccc(C)c(S(=O)(=O)O)c1`, the Potency entry in assay [1], in assay [2], in assay [3], in assay [4], in assay [5] and in assay [6] was “inactive” in each case. The Potency result in [7] and in [8] was “inactive” throughout.

As for `CC(=O)OCCC(C)C`, the Potency result in [1], in [2], in assay [3], in assay [4], in [5] and in assay [6] was “inactive” each time. Moreover, the Potency result in assay [9], in assay [10] and in assay [8] was “inactive” in each case.

As to `CCCCCCCCCCCCCC(=O)O`, the Potency in assay [1] was 50.1 µM (active). For the same compound, the Potency entry in assay [2], in assay [3], in [4], in [5], in assay [6] and in [9] was “inactive” in each case. The Potency entry in assay [10], in assay [7] and in [8] was “inactive” each time.

`Nc1nc(N)c2nc(-c3ccccc3)c(N)nc2n1`: the Potency in [1] is 40.4 µM (active) and 39.9 µM (active). For the same compound, the Potency entry in assay [2], in assay [3], in assay [4], in assay [5], in assay [6] and in assay [9] was “inactive” throughout. The Potency entry in [10], in [7] and in assay [8] was “inactive” in each case.

For the compound `CC(=O)OCc1ccc2c(c1)OCO2`, the Potency entry in assay [1], in assay [2], in assay [3], in assay [4], in [5] and in assay [6] was “inactive” in each case. Besides, the Potency result in [9], in [10], in [7] and in assay [8] was “inactive” in each case.

Regarding `CC(COCC(C)OC(=O)c1ccccc1)OC(=O)c1ccccc1` (configuration not stated), the Potency entry in assay [1], in assay [2], in assay [3], in assay [4], in [5] and in [6] was “inactive” in each case. Moreover, the Potency result in assay [9], in assay [10] and in assay [8] was “inactive” in each case.

Turning to `Cc1ccccc1C=O`, the Potency result in assay [1], in assay [2], in assay [3], in [4], in assay [5] and in [6] was “inactive” in each case. The Potency result in assay [7] and in [8] was “inactive” throughout.

For `O=C(O)Cc1c[nH]c2ccccc12`, the Potency entry in [1], in assay [2], in assay [3], in [4], in assay [5] and in assay [6] was “inactive” in each case. In addition, the Potency entry in [9], in assay [10], in assay [7] and in assay [8] was “inactive” throughout.

Turning to `COc1ccccc1[N+](=O)[O-]`, the Potency result in assay [1], in [2], in [3], in assay [4], in assay [5] and in [6] was “inactive” each time. The Potency result in [9], in [10] and in assay [8] was “inactive” in each case.

As for `CC(=O)Nc1ccc(CC(=O)O)cc1`, the Potency entry in assay [1], in [2], in [3], in [4], in assay [5] and in [6] was “inactive” in each case. In addition, the Potency result in assay [9], in assay [10], in [7] and in assay [8] was “inactive” throughout.

Consider `C1CCCNCC1`, for which the Potency entry in assay [1], in [2], in assay [3], in [4], in assay [5] and in [6] was “inactive” each time. The Potency result in assay [9], in assay [10], in assay [7] and in [8] was “inactive” each time.

For `Brc1ccc(Oc2ccc(Br)cc2)cc1`, the Potency result in [1], in [2], in [3], in assay [4], in [5] and in [6] was “inactive” throughout. In addition, the Potency result in assay [7] and in [8] was “inactive” each time.

With `OB(O)O`, the Potency entry in assay [1], in assay [2], in [3], in assay [4], in assay [5] and in assay [6] was “inactive” each time. Also, the Potency entry in [9], in assay [10], in [7] and in assay [8] was “inactive” each time.

Regarding `CCCOC(=O)NCCCN(C)C`, the Potency result in assay [1], in assay [2], in assay [3], in assay [4], in assay [5] and in [6] was “inactive” in each case. Besides, the Potency entry in assay [7] and in assay [8] was “inactive” throughout.

With `CCCCCC(C)=O`, the Potency entry in assay [1], in assay [2], in assay [3], in assay [4], in assay [5] and in assay [6] was “inactive” throughout. Besides, the Potency result in assay [9], in [10] and in assay [8] was “inactive” throughout.

As to `COCN(COC)c1nc(N(COC)COC)nc(N(COC)COC)n1`, the Potency entry in assay [1], in [2], in assay [3], in assay [4], in assay [5] and in assay [6] was “inactive” each time. The Potency result in assay [9], in [10], in [7] and in assay [8] was “inactive” in each case.

`CCCCCCCCCCCC(=O)N(C)CC(=O)O`: in [1], the Potency is 77.2 µM (active). For the same compound, the activity change, negative = inhibition in assay [1] was 1.62% [at 10.5 µM]. Further, the Potency entry in assay [2], in assay [3], in [6] and in assay [7] was “inactive” each time. Besides, in assay [8], the activity change, negative = cytotoxicity was 0.126% [at 6.97 µM].

Consider `CCCCC(=O)O`, for which the Potency entry in assay [1], in [2], in [3], in assay [4], in assay [5] and in assay [6] was “inactive” each time. For the same compound, the Potency result in [7] and in [8] was “inactive” in each case.

`COC(=O)/C=C\C(=O)OC`: the Potency result in assay [1], in assay [2], in [3], in assay [4], in assay [5] and in assay [6] was “inactive” throughout. Besides, the Potency entry in assay [9], in [10], in [7] and in assay [8] was “inactive” in each case.

On to `Cc1cc(C)cc(O)c1`, for which the Potency entry in assay [1], in assay [2], in assay [3], in assay [4], in [5] and in [6] was “inactive” in each case. Further, the Potency entry in assay [9], in [10], in [7] and in assay [8] was “inactive” each time.
